The source made the active and inactive calls. The call rests on the fitted dose curve; in most records, active means well fitted curve in the direction sought with a large enough effect in the repeat runs; inconclusive means weak or mixed curves; inactive means flat fitted curve, though single readings scatter.
Test: qHTS assay to test for compound auto fluorescence at 590 nm (red) in HepG2 cells (AID 720674)
Settings: HepG2 autofluorescence, red 540/590 nm, 1 h; series mostly up to 91.3 µM
How it was run: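 HepG2 cells, 2,000 per well in MEM with 10% FBS, attached overnight at 37 C, then got 23 nL compound or DMSO. After 1 hr at 37 C, 5% CO2, red fluorescence was read at 540/590 nm against Rose Bengal sodium as reference.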

Row | Compound | outcome
1 | CCCc1nn(C)c2c(=O)[nH]c(-c3cc(S(=O)(=O)N4CCN(C)CC4)ccc3OCC)nc12 | inactive
2 | CO[C@@]1(NC(=O)CSC[C@@H](N)C(=O)O)C(=O)N2C(C(=O)O)=C(CSc3nnnn3C)CS[C@@H]21 | inactive
3 | CN(C)CCN(C)CCN(C)C | inactive
4 | Cc1ccc(C(=O)Nc2ccc(S(=O)(=O)O)c3cc(S(=O)(=O)O)cc(S(=O)(=O)O)c23)cc1NC(=O)c1cccc(NC(=O)Nc2cccc(C(=O)Nc3cc(C(=O)Nc4ccc(S(=O)(=O)O)c5cc(S(=O)(=O)O)cc(S(=O)(=O)O)c45)ccc3C)c2)c1 | inactive
5 | C=C(C)C(=O)OCCOCCOCCOCCOC(=O)C(=C)C | inactive
6 | OCCCCCO | inactive
7 | CO[Si](C)(OC)c1ccccc1 | inactive
8 | CC1=NS(=O)(=O)c2cc(Cl)ccc2N1 | inactive
9 | CCOC(=O)CCC(=O)OCC | inactive
10 | CC1(C)[C@@H]2CC[C@@]1(C)[C@H](O)C2 | inactive
11 | CCCC(C)C(=O)OCC (centres undefined) | inactive
12 | CCCCS(=O)(=O)N[C@@H](Cc1ccc(OCCCCC2CCNCC2)cc1)C(=O)O | inactive
13 | c1coc(CNc2ncnc3nc[nH]c23)c1 | inactive
14 | CCOC(=O)COc1cc(-n2ncc(C(F)(F)F)c(C)c2=O)c(F)cc1Cl | inactive
15 | CC(C)CCCO | inactive
16 | CC(=O)N1C[C@H](O)C[C@H]1C(=O)O | inactive
17 | O=S(=O)(O)c1cccc2c(S(=O)(=O)O)cccc12 | inactive
18 | C=CN1CCCCCC1=O | inactive

Row | Compound | outcome
19 | C[N+]1(C)[C@@H]2CC(OC(=O)[C@H](CO)c3ccccc3)C[C@H]1[C@@H]1O[C@@H]12 (some centres undefined) | inactive
20 | CC(C)C[C@@H](N)C(=O)O | inactive
21 | CCCCCCCCCCCCSC | inactive
22 | C=CCOCC(O)CO (centres undefined) | inactive
23 | CC(=O)Oc1cccc(C)c1 | inactive
24 | CC1=CCC(O)(C(C)C)CC1 (centres undefined) | inactive
25 | CCOC(=O)COC(=O)c1ccccc1C(=O)OCC | inactive
26 | COC(=O)Nc1ccc(Cl)c(Cl)c1 | inactive
27 | CCCCCCC1CCC(=O)O1 (centres undefined) | inactive
28 | CC[C@H]1OC(=O)[C@H](C)[C@@H](O[C@H]2C[C@@](C)(OC)[C@@H](O)[C@H](C)O2)[C@H](C)[C@@H](O[C@@H]2O[C@H](C)C[C@H](N(C)C)[C@H]2O)[C@](C)(OC)C[C@@H](C)C(=O)[C@H](C)[C@@H](O)[C@]1(C)O | inactive
29 | C=CC(C)(CCC=C(C)C)OC(=O)CC (centres undefined) | inactive
30 | CC(=O)c1ccc2ccccc2c1 | inactive
31 | CC(C)(C)C(=O)Oc1ccc(S(=O)(=O)Nc2ccccc2C(=O)NCC(=O)O)cc1 | inactive
32 | CC(N)C12CC3CC(CC(C3)C1)C2 (centres undefined) | inactive
33 | O=C(O)c1cc(C(=O)O)cc(C(=O)O)c1 | inactive
34 | CCC(=O)OCc1ccccc1 | inactive
35 | CC(C)C1CCC(O)CC1 (centres undefined) | inactive
36 | COc1cc(C(=O)OC(COCCC(C)C)CN2CCOCC2)cc(OC)c1OC (centres undefined) | inactive

Test: qHTS assay to test for compound auto fluorescence at 535 nm (green) in HepG2 cells (AID 720675)
Settings: green autofluorescence 485/535 nm, 1 h; series mostly up to 91.3 µM

Row | Compound | outcome
37 | CCCc1nn(C)c2c(=O)[nH]c(-c3cc(S(=O)(=O)N4CCN(C)CC4)ccc3OCC)nc12 | inactive
38 | OCCCCCO | inactive
39 | CO[Si](C)(OC)c1ccccc1 | inactive
40 | CC1=NS(=O)(=O)c2cc(Cl)ccc2N1 | inactive
41 | CCOC(=O)CCC(=O)OCC | inactive
42 | CC1(C)[C@@H]2CC[C@@]1(C)[C@H](O)C2 | inactive
43 | CCCC(C)C(=O)OCC (centres undefined) | inactive
44 | CCCCS(=O)(=O)N[C@@H](Cc1ccc(OCCCCC2CCNCC2)cc1)C(=O)O | inactive
45 | CCOC(=O)COc1cc(-n2ncc(C(F)(F)F)c(C)c2=O)c(F)cc1Cl | inactive
46 | CC(=O)N1C[C@H](O)C[C@H]1C(=O)O | inactive
47 | O=S(=O)(O)c1cccc2c(S(=O)(=O)O)cccc12 | inactive
48 | C=CN1CCCCCC1=O | inactive
49 | C[N+]1(C)[C@@H]2CC(OC(=O)[C@H](CO)c3ccccc3)C[C@H]1[C@@H]1O[C@@H]12 (some centres undefined) | inactive
50 | CC(C)C[C@@H](N)C(=O)O | inactive
51 | CCCCCCCCCCCCSC | inactive
52 | C=CCOCC(O)CO (centres undefined) | inactive
53 | CC(=O)Oc1cccc(C)c1 | inactive
54 | COC(=O)Nc1ccc(Cl)c(Cl)c1 | inactive
55 | CCCCCCC1CCC(=O)O1 (centres undefined) | inactive
56 | CC[C@H]1OC(=O)[C@H](C)[C@@H](O[C@H]2C[C@@](C)(OC)[C@@H](O)[C@H](C)O2)[C@H](C)[C@@H](O[C@@H]2O[C@H](C)C[C@H](N(C)C)[C@H]2O)[C@](C)(OC)C[C@@H](C)C(=O)[C@H](C)[C@@H](O)[C@]1(C)O | inactive
57 | CC(=O)c1ccc2ccccc2c1 | inactive
58 | CC(C)(C)C(=O)Oc1ccc(S(=O)(=O)Nc2ccccc2C(=O)NCC(=O)O)cc1 | inactive
59 | CC(N)C12CC3CC(CC(C3)C1)C2 (centres undefined) | inactive
60 | O=C(O)c1cc(C(=O)O)cc(C(=O)O)c1 | inactive
61 | CCC(=O)OCc1ccccc1 | inactive
62 | CC(C)C1CCC(O)CC1 (centres undefined) | inactive

Test: qHTS assay to test for compound auto fluorescence at 460 nm (blue) in HEK293 cells (AID 720678)
Settings: blue autofluorescence 405/460 nm; series mostly up to 91.3 µM
How it was run: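 Intrinsic compound fluorescence is recorded in live HEK293 cultures after overnight incubation at 37C, 5% CO2, using excitation 405 nm and emission 460 nm. Values are referenced to triamterene.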

Row | Compound | outcome
63 | CO[C@@]1(NC(=O)CSC[C@@H](N)C(=O)O)C(=O)N2C(C(=O)O)=C(CSc3nnnn3C)CS[C@@H]21 | inactive
64 | Cc1ccc(C(=O)Nc2ccc(S(=O)(=O)O)c3cc(S(=O)(=O)O)cc(S(=O)(=O)O)c23)cc1NC(=O)c1cccc(NC(=O)Nc2cccc(C(=O)Nc3cc(C(=O)Nc4ccc(S(=O)(=O)O)c5cc(S(=O)(=O)O)cc(S(=O)(=O)O)c45)ccc3C)c2)c1 | inactive
65 | C=C(C)C(=O)OCCOCCOCCOCCOC(=O)C(=C)C | inactive
66 | OCCCCCO | inactive
67 | CO[Si](C)(OC)c1ccccc1 | inactive
68 | CC1=NS(=O)(=O)c2cc(Cl)ccc2N1 | inactive
69 | CCCCS(=O)(=O)N[C@@H](Cc1ccc(OCCCCC2CCNCC2)cc1)C(=O)O | inactive
70 | c1coc(CNc2ncnc3nc[nH]c23)c1 | inactive
71 | CCOC(=O)COc1cc(-n2ncc(C(F)(F)F)c(C)c2=O)c(F)cc1Cl | inactive
72 | CC(C)CCCO | inactive
73 | O=S(=O)(O)c1cccc2c(S(=O)(=O)O)cccc12 | inactive
74 | C=CN1CCCCCC1=O | inactive
75 | C[N+]1(C)[C@@H]2CC(OC(=O)[C@H](CO)c3ccccc3)C[C@H]1[C@@H]1O[C@@H]12 (some centres undefined) | inactive
76 | CC(C)C[C@@H](N)C(=O)O | inactive
77 | CCOC(=O)COC(=O)c1ccccc1C(=O)OCC | inactive
78 | COC(=O)Nc1ccc(Cl)c(Cl)c1 | inactive
79 | CC[C@H]1OC(=O)[C@H](C)[C@@H](O[C@H]2C[C@@](C)(OC)[C@@H](O)[C@H](C)O2)[C@H](C)[C@@H](O[C@@H]2O[C@H](C)C[C@H](N(C)C)[C@H]2O)[C@](C)(OC)C[C@@H](C)C(=O)[C@H](C)[C@@H](O)[C@]1(C)O | inactive
80 | C=CC(C)(CCC=C(C)C)OC(=O)CC (centres undefined) | inactive
81 | CC(C)(C)C(=O)Oc1ccc(S(=O)(=O)Nc2ccccc2C(=O)NCC(=O)O)cc1 | inactive
82 | O=C(O)c1cc(C(=O)O)cc(C(=O)O)c1 | inactive
83 | CC(C)C1CCC(O)CC1 (centres undefined) | inactive
84 | COc1cc(C(=O)OC(COCCC(C)C)CN2CCOCC2)cc(OC)c1OC (centres undefined) | inactive
